Targets with a hit are over-represented here; the source holds about 7,900 in all. About 0.6% of all pairs of compound and target were hits.
Key:
Test in all cases: log2 fold change, soluble protein after heating vs DMSO (PISA); higher = thermal stabilisation; K562 cells, 10 uM, 30 min; active = over 0.2 and 3.5 SD of the protein, either way, in both replicates (recomputed)
erlotinib = compound: C#Cc1cccc(Nc2ncnc3cc(OCCOC)c(OCCOC)cc23)c1 [erlotinib]
How it was run: (§1)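 Values are thermal stability changes relative to control samples and are taken from duplicates. They are stated as log2 fold changes. Before quantification by TMTpro 16plex LC-MS/MS with equalised channel sums, K562 cells at 2×10^6 cells/mL were treated with 10 μM compound for 30 min, heated in aliquots for 3 min across 48°C-58°C, pooled, extracted in PBS with 0.5% NP-40 at 4°C, and centrifuged at 21,000xg for 90 min to give the soluble supernatant.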

[1] = compound: C/C(=N\NC(=O)C1=CC(=CC=C1)S(=O)(=O)N2CCOCC2)/C3=C(C=CC(=C3)Cl)O
How it was run: as §1

[2] = compound: C1=CC(=C(C=C1Cl)C2=NC3=NC=CN=C3C(=N2)NC4=CC=NC=C4)F
How it was run: as §1

[3] = compound: C1=CC(=CC=C1C2=NC3=C(N2)C=C(C=C3)C(=O)N)OC4=CC=C(C=C4)Cl
How it was run: as §1

[4] = compound: C1=CC2=C(C=CC(=C2)/C=C\3/C(=O)NC(=NCC4=CC=CS4)S3)N=C1
How it was run: as §1

[5] = compound: C1=CC2=NC=CN=C2C=C1/C=C/3\C(=O)NC(=O)S3
How it was run: as §1

[6] = compound: C1=CC=C(C=C1)C2=NC(=C(N2)C3=CC=NC=C3)C4=CC(=C(C=C4)Cl)O
How it was run: as §1

[7] = compound: C1=CC=C2C(=C1)C3=NNC4=CC=CC(=C43)C2=O
How it was run: as §1

[8] = compound: C1CCN(C1)C(=O)NC2=CC=CC(=C2)NC3=NC=C(C(=N3)NCCC4=CN=CN4)Br
How it was run: as §1

[9] = compound: C1CN(CCC1(CC2=CC=C(C=C2)Cl)N)C3=NC=NC4=C3C=CN4
How it was run: as §1

Measured: log2 fold change

RIOK2 (UniProt Q9BVS4)
inactive: erlotinib -0.081 | [1] -0.064 | [2] -0.149 | [3] 0.097 | [4] -0.043 | [5] -0.055 | [6] -0.01 | [7] 0.055 | [8] 0.035 | [9] -0.209

SEC23A (UniProt Q15436)
inactive: erlotinib 0.026 | [1] 0.1 | [2] 0.022 | [3] -0.036 | [4] -0.024 | [5] 0.021 | [6] 0.005 | [7] -0.018 | [8] 0.019 | [9] -0.019

RBM25 (UniProt P49756)
inactive: erlotinib 0.142 | [1] -0.037 | [2] -0.039 | [3] -0.025 | [4] -0.014 | [5] 0.055 | [6] -0.012 | [7] -0.008 | [8] -0.076 | [9] -0.137

RBM39 (UniProt Q14498)
inactive: erlotinib 0.087 | [1] 0.074 | [2] 0.013 | [3] -0.028 | [4] -0.021 | [5] -0.052 | [6] -0.022 | [7] -0.168 | [8] -0.071 | [9] -0.232

RNPS1 (UniProt Q15287)
inactive: erlotinib 0.008 | [1] 0.194 | [2] 0.06 | [3] 0.053 | [4] 0.164 | [5] 0.013 | [6] -0.022 | [7] -0.319 | [8] 0.048 | [9] -0.118

RAC1 (UniProt P63000)
inactive: erlotinib -0.066 | [1] -0.062 | [2] -0.003 | [3] 0.053 | [4] -0.194 | [5] 0.015 | [6] 0.048 | [7] -0.05 | [8] 0.017 | [9] 0.005

RPS6KA2 isoform 2 (UniProt Q15349)
Sequence of UniProt Q15349 (Q15349 whole entry, looked up): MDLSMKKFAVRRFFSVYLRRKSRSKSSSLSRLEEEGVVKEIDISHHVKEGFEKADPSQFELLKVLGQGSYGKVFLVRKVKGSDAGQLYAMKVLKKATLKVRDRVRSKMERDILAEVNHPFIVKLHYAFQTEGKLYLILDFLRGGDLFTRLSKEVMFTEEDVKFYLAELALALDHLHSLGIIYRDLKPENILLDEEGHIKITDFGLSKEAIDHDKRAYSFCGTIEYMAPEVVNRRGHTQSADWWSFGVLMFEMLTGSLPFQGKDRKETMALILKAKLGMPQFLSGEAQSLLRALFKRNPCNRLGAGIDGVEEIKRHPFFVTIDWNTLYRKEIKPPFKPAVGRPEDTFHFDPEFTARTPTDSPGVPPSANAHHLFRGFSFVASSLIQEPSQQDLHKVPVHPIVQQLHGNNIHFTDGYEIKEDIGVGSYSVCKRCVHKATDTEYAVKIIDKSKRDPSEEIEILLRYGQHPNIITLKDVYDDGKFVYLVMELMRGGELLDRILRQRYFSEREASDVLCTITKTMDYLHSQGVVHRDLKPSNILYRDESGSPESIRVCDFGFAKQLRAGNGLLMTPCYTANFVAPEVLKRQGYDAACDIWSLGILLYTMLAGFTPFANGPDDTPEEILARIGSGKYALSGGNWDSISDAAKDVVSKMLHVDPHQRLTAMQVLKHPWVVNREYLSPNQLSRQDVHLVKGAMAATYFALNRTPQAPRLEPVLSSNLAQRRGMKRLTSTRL
active: [7] -0.473
inactive: erlotinib 0.008 | [1] 0.092 | [2] -0.068 | [3] 0.075 | [4] 0.07 | [5] 0.06 | [6] -0.132 | [8] -0.058 | [9] -0.004

RNASET2 (UniProt O00584)
inactive: erlotinib 0.027 | [1] -0.007 | [2] -0.006 | [3] 0.002 | [4] 0.012 | [5] -0.014 | [6] -0.001 | [7] -0.027 | [8] 0.034 | [9] 0.052

RAB3IL1 (UniProt Q8TBN0)
Sequence of UniProt Q8TBN0 (Q8TBN0 whole entry, looked up): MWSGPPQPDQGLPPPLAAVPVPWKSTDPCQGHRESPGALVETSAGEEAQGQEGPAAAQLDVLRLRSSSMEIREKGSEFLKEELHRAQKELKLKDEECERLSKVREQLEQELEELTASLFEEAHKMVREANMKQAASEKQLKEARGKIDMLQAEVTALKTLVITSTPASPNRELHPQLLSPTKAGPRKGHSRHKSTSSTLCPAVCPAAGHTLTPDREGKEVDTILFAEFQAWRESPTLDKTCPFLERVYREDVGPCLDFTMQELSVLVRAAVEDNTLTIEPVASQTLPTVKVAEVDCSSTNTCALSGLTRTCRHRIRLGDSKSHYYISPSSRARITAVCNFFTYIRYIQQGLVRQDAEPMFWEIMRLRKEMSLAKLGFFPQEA
inactive: erlotinib -0.007 | [1] -0.007 | [2] 0.057 | [3] 0.005 | [4] 0.019 | [5] 0.019 | [6] -0.02 | [7] -0.039 | [8] -0.004 | [9] -0.013

SAAL1 (UniProt Q96ER3)
Sequence of UniProt Q96ER3 (Q96ER3 whole entry, looked up): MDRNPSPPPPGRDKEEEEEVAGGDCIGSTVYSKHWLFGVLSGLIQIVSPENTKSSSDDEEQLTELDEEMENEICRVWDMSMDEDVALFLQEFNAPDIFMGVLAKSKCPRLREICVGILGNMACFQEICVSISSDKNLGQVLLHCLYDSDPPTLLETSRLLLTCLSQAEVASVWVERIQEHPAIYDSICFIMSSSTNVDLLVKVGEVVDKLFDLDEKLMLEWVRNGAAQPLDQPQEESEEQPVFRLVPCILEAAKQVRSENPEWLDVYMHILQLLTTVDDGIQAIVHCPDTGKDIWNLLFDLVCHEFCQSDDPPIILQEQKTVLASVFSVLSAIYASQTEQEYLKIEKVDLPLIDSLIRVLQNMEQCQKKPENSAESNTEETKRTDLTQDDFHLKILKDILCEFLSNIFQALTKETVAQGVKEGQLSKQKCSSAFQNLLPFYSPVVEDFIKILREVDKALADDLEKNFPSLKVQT
inactive: erlotinib -0.044 | [1] 0.028 | [2] 0.046 | [3] 0.022 | [4] -0.033 | [5] 0.125 | [6] -0.041 | [7] -0.007 | [8] 0.042 | [9] -0.03

RB1 (UniProt P06400)
inactive: erlotinib -0.007 | [1] 0.041 | [2] 0.012 | [3] 0.016 | [4] 0.124 | [5] 0.04 | [6] 0.034 | [7] -0.114 | [8] -0.065 | [9] -0.02

RBM17 (UniProt Q96I25)
inactive: erlotinib 0.039 | [1] 0.044 | [2] 0.015 | [3] -0.023 | [4] -0.085 | [5] -0.029 | [6] 0.1 | [7] 0.011 | [8] -0.08 | [9] -0.16

RPS5 (UniProt P46782)
inactive: erlotinib -0.149 | [1] -0.087 | [2] -0.193 | [3] 0.038 | [4] -0.047 | [5] -0.045 | [6] -0.003 | [7] 0.008 | [8] 0.022 | [9] -0.125

SEC16A isoform 5 (UniProt O15027)
Sequence of UniProt O15027 (O15027 whole entry, looked up): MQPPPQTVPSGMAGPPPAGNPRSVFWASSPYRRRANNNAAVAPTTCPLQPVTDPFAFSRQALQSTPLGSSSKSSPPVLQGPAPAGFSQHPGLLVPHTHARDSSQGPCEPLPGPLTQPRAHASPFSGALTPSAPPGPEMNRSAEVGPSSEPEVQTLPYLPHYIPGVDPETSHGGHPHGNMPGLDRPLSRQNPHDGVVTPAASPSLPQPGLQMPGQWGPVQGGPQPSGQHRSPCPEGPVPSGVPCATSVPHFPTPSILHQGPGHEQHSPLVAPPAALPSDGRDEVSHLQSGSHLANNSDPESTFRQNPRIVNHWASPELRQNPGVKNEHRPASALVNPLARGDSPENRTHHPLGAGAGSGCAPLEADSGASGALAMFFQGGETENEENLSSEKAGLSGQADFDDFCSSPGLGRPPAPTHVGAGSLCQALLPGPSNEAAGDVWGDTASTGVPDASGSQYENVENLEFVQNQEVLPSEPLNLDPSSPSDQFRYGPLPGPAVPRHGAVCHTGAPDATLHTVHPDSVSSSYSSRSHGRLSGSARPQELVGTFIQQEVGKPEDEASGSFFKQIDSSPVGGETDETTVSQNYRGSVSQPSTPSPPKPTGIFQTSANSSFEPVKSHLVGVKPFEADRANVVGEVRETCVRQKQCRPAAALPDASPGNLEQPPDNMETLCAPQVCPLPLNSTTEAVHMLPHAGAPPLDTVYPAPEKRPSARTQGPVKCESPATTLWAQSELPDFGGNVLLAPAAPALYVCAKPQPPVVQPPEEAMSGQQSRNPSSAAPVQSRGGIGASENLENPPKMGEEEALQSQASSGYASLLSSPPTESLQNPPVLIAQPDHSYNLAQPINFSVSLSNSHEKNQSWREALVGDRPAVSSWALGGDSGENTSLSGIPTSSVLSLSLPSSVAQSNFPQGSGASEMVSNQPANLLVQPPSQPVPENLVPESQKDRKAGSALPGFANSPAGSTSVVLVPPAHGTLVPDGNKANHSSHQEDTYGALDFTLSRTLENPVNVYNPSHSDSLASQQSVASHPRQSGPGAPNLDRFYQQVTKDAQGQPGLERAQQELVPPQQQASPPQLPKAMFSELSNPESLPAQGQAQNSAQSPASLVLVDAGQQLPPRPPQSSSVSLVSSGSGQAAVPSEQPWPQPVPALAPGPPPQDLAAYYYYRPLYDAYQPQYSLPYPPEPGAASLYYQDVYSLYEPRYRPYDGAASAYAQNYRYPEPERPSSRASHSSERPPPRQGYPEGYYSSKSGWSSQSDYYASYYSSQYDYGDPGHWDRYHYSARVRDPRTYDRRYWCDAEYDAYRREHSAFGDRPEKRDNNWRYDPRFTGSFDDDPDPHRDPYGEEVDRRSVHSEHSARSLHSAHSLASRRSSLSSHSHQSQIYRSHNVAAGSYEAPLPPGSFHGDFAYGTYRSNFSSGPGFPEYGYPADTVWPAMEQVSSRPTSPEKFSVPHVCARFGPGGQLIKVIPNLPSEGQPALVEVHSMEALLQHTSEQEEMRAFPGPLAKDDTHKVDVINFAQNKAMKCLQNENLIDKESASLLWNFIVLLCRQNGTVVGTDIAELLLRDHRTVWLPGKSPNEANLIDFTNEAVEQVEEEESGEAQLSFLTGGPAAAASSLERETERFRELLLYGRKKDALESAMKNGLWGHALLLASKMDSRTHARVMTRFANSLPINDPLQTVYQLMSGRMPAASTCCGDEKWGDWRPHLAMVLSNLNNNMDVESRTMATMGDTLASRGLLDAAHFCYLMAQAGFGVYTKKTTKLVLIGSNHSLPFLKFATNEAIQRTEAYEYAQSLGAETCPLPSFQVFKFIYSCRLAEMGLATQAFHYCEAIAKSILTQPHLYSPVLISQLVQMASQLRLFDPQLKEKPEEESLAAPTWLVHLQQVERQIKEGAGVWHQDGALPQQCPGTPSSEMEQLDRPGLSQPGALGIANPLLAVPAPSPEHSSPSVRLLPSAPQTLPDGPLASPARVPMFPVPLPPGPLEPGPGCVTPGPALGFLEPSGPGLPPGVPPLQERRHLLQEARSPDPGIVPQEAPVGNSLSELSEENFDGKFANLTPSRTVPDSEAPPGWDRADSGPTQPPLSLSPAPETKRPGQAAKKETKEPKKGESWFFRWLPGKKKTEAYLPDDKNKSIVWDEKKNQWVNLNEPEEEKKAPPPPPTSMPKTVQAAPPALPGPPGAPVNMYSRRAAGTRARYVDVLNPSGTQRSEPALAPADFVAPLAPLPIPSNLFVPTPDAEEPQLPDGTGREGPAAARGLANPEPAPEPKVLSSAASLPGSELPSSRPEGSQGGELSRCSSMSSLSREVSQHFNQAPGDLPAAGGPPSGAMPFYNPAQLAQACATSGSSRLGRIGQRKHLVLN
inactive: erlotinib 0.126 | [1] -0.143 | [2] -0.064 | [3] 0.015 | [4] 0.153 | [5] -0.018 | [6] 0.044 | [7] 0.069 | [8] 0.06 | [9] 0.017

RNASEH2A (UniProt O75792)
Sequence of UniProt O75792 (O75792 whole entry, looked up): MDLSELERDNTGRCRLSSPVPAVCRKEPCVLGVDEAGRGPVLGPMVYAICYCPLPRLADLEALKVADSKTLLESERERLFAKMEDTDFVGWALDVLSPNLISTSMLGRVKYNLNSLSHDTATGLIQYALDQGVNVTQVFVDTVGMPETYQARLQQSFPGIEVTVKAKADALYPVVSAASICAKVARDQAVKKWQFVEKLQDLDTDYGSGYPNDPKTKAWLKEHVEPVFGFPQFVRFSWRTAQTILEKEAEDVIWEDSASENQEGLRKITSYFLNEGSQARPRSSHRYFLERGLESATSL
inactive: erlotinib 0.041 | [1] 0.085 | [2] -0.062 | [3] 0.019 | [4] 0.119 | [5] -0.038 | [6] -0.026 | [7] 0.065 | [8] -0.016 | [9] -0.115

SCCPDH (UniProt Q8NBX0)
inactive: erlotinib -0.047 | [1] -0.021 | [2] 0.079 | [3] -0.065 | [4] 0.019 | [5] 0.051 | [6] 0.037 | [7] 0.03 | [8] 0.011 | [9] 0.064

RNF187 (UniProt Q5TA31)
inactive: erlotinib 0.095 | [1] -0.05 | [2] -0.061 | [3] -0.028 | [4] 0.101 | [5] -0.028 | [6] -0.067 | [7] 0.008 | [8] 0.017 | [9] -0.056

SELENOH (UniProt Q8IZQ5)
active: [4] -0.297
inactive: erlotinib 0.032 | [1] 0.013 | [2] -0.013 | [3] -0.003 | [5] -0.002 | [6] 0.034 | [7] 0.003 | [8] -0.052 | [9] 0.032

SERINC3 (UniProt Q13530)
Sequence of UniProt Q13530 (Q13530 whole entry, looked up): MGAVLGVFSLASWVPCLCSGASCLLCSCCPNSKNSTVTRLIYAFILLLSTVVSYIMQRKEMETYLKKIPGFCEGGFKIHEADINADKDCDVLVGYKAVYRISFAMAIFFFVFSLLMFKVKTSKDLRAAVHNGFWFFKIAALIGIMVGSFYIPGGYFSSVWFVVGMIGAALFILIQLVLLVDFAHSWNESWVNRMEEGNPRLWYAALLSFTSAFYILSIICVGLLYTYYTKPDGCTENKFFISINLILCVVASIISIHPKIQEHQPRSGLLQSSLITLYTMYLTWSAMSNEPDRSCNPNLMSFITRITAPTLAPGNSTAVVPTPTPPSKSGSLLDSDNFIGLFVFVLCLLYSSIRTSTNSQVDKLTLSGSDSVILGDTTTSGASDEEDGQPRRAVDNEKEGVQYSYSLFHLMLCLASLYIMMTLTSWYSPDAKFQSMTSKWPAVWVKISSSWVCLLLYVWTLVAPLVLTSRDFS
inactive: erlotinib -0.051 | [1] 0.016 | [2] -0.064 | [3] 0.041 | [4] -0.043 | [5] 0.063 | [6] 0.006 | [7] 0.029 | [8] 0.007 | [9] 0.06

RIPK1 (UniProt Q13546)
inactive: erlotinib 0.013 | [1] -0.008 | [2] -0.028 | [3] 0 | [4] 0.068 | [5] -0.016 | [6] 0.004 | [7] 0.219 | [8] 0.002 | [9] -0.015

RPL31 (UniProt P62899)
inactive: erlotinib -0.145 | [1] -0.174 | [2] -0.444 | [3] 0.055 | [4] -0.052 | [5] -0.02 | [6] -0.047 | [7] -0.011 | [8] 0.087 | [9] -0.215

SFXN5 (UniProt Q8TD22)
inactive: erlotinib -0.077 | [1] 0.09 | [2] -0.02 | [3] 0.082 | [4] -0.003 | [5] 0.023 | [6] 0.081 | [7] -0.001 | [8] -0.066 | [9] -0.045

SLC1A3 (UniProt P43003)
inactive: erlotinib 0.025 | [1] 0.017 | [2] 0.194 | [3] 0.053 | [4] -0.169 | [5] 0.001 | [6] 0.007 | [7] 0.012 | [8] 0.05 | [9] 0.163

ROMO1 (UniProt P60602)
Sequence of UniProt P60602 (P60602 whole entry, looked up): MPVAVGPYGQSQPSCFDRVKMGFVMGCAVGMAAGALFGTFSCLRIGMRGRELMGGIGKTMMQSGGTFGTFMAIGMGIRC
inactive: erlotinib 0.016 | [1] -0.092 | [2] 0.045 | [3] -0.01 | [4] -0.009 | [5] 0.018 | [6] 0.008 | [7] 0.003 | [8] 0.039 | [9] 0.001

RAB5IF isoform 5 (UniProt Q9BUV8)
Sequence of UniProt Q9BUV8 (Q9BUV8 whole entry, looked up): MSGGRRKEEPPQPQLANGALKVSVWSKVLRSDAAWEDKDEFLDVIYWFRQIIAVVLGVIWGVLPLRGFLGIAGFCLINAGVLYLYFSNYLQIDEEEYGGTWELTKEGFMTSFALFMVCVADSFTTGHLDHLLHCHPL
active: [6] 0.373
inactive: erlotinib 0.071 | [1] 0.093 | [2] 0.098 | [3] 0.055 | [4] -0.061 | [5] 0.112 | [7] 0.036 | [8] 0.027 | [9] 0.267

RHOA (UniProt P61586)
inactive: erlotinib 0.028 | [1] -0.029 | [2] 0.012 | [3] -0.052 | [4] -0.094 | [5] -0.161 | [6] 0.114 | [7] 0.018 | [8] -0.05 | [9] 0.01

RNF220 (UniProt Q5VTB9)
inactive: erlotinib 0.017 | [1] 0.034 | [2] 0.017 | [3] 0.011 | [4] 0.034 | [5] 0.03 | [6] 0.026 | [7] 0.011 | [8] -0.008 | [9] -0.022

SERPINA7 (UniProt P05543)
inactive: erlotinib -0.118 | [1] -0.1 | [2] -0.024 | [3] 0.091 | [4] 0.15 | [5] -0.111 | [6] -0.004 | [7] -0.072 | [8] 0.164 | [9] 0.272

RCC1 isoform 2 (UniProt P18754)
inactive: erlotinib 0.158 | [1] 0.195 | [2] 0.11 | [3] 0.03 | [4] 0.105 | [5] -0.004 | [6] -0.003 | [7] 0.018 | [8] -0.09 | [9] 0.011

RIOK3 (UniProt O14730)
inactive: erlotinib 0.037 | [1] 0.014 | [2] 0.062 | [3] 0.003 | [4] -0.019 | [5] 0.048 | [6] -0.033 | [7] 0.02 | [8] 0.024 | [9] -0.025

From the supplement of paper PMC10849652
